{
  "source": "PubChem BioAssay (EPA / NIEHS)",
  "conditions_in_all_cases": "mRNA level, 48 h; actives raise or lower the signal",
  "key": {"[1]": {"read-out": "Fatty acid synthase (Homo sapiens) (UniProt P49327)", "experiment": "LTEA_HepaRG_FASN: Life Technologies and Expression Analysis (LTEA) Assay for Fatty Acid Synthase (FASN) using HepaRG (AID 2283448)", "method_in_brief": "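Differentiated human HepaRG cells were exposed for 48 h in serum-free induction medium to eight half-log concentrations up to 100 uM in 0.5% DMSO, in duplicate. FASN mRNA was quantified by TaqMan qRT-PCR, normalized to ACTB/GAPDH/POLR2A, and fitted bidirectionally against DMSO.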"}, "[2]": {"read-out": "Cyclin D2 (CCND2), CCND2 (gene 894)", "experiment": "LTEA_HepaRG_CCND2: Life Technologies and Expression Analysis (LTEA) Assay for Cyclin D2 (CCND2) using HepaRG (AID 2283449)", "method_in_brief": "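Differentiated human HepaRG cells were exposed for 48 h in serum-free induction medium to eight half-log concentrations topping at 100 uM (0.5% DMSO vehicle). CCND2 mRNA was quantified by TaqMan qRT-PCR, normalised to ACTB, GAPDH and POLR2A, and fitted bidirectionally against DMSO.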"}, "[3]": {"read-out": "Cyclin Dependent Kinase Inhibitor 1A (CDKN1A), CDKN1A (gene 1026)", "experiment": "LTEA_HepaRG_CDKN1A: Life Technologies and Expression Analysis (LTEA) Assay for Cyclin Dependent Kinase Inhibitor 1A (CDKN1A) using HepaRG (AID 2283450)", "method_in_brief": "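HepaRG, 48 h dosing, 8-pt half-log series from 100 uM top, 0.5% DMSO vehicle, duplicates. Readout: TaqMan qRT-PCR of CDKN1A transcript, housekeeping-normalized (ACTB, GAPDH, POLR2A). Up/down curve fit relative to DMSO.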"}, "[4]": {"read-out": "Cyclin D1 (CCND1), CCND1 (gene 595)", "experiment": "LTEA_HepaRG_CCND1: Life Technologies and Expression Analysis (LTEA) Assay for Cyclin D1 (CCND1) using HepaRG (AID 2283451)", "method_in_brief": "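qRT-PCR (Fluidigm 96.96 array) read-out of transcript level, housekeeping-normalized (ACTB/GAPDH/POLR2A). HepaRG cells, 48 h chemical exposure, 8-point half-log series from 100 uM, 0.5% DMSO vehicle; gain or loss relative to DMSO baseline.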"}, "[5]": {"read-out": "catalase (CAT), CAT (gene 847)", "experiment": "LTEA_HepaRG_CAT: Life Technologies and Expression Analysis (LTEA) Assay for catalase (CAT) using HepaRG (AID 2283452)", "method_in_brief": "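Differentiated HepaRG cells in serum-free induction medium were dosed 48 h in duplicate, eight half-log concentrations from 100 uM in 0.5% DMSO. Transcript measured by TaqMan qRT-PCR, normalised to ACTB/GAPDH/POLR2A, fitted bidirectionally against DMSO.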"}, "[6]": {"read-out": "flavin-containing dimethylaniline monooxygenases 3 (FMO3), FMO3 (gene 2328)", "experiment": "LTEA_HepaRG_FMO3: Life Technologies and Expression Analysis (LTEA) Assay for flavin-containing dimethylaniline monooxygenases 3 (FMO3) using HepaRG (AID 2283453)", "method_in_brief": "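HepaRG, 48 h exposure, 8-pt half-log series from 100 uM, 0.5% DMSO vehicle, duplicates; FMO3 transcript by Fluidigm TaqMan qRT-PCR, housekeeping-normalized; gain/loss fit vs DMSO.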"}, "[7]": {"read-out": "Cytochrome P450 (CYP1A1), CYP1A1 (gene 1543)", "experiment": "LTEA_HepaRG_CYP1A1: Life Technologies and Expression Analysis (LTEA) Assay for Cytochrome P450 (CYP1A1) using HepaRG (AID 2283454)", "method_in_brief": "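qRT-PCR read-out: CYP1A1 transcript normalized to three housekeeping genes, fitted bidirectionally against 0.5% DMSO vehicle baseline. Human HepaRG cells, 48 h chemical exposure, 8-point half-log series topping at 100 uM.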"}, "[8]": {"read-out": "CFLAR gene, CFLAR (gene 8837)", "experiment": "LTEA_HepaRG_CFLAR: Life Technologies and Expression Analysis (LTEA) Assay for CFLAR gene using HepaRG (AID 2283455)", "method_in_brief": "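HepaRG cells were plated for 48 h, switched to serum-free induction medium, then exposed in duplicate for 48 h to 8 concentrations (top 100 uM, half-log steps, 0.5% DMSO). CFLAR mRNA was measured by qRT-PCR, normalized to ACTB, GAPDH and POLR2A.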"}, "[9]": {"read-out": "Forkhead box O1 (FOXO1), FOXO1 (gene 2308)", "experiment": "LTEA_HepaRG_FOXO1: Life Technologies and Expression Analysis (LTEA) Assay for Forkhead box O1 (FOXO1) using HepaRG (AID 2283456)", "method_in_brief": "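Differentiated human HepaRG cells in serum-free induction medium were exposed in duplicate for 48 h to eight half-log concentrations (top 100 uM, 0.5% DMSO). FOXO1 mRNA was measured by TaqMan qRT-PCR, normalised to ACTB, GAPDH and POLR2A, and fitted bidirectionally against DMSO.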"}, "[10]": {"read-out": "growth arrest and DNA damage 45 (GADD45A), GADD45A (gene 1647)", "experiment": "LTEA_HepaRG_GADD45A: Life Technologies and Expression Analysis (LTEA) Assay for growth arrest and DNA damage 45 (GADD45A) using HepaRG (AID 2283458)", "method_in_brief": "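Differentiated HepaRG cells were exposed in duplicate for 48 h in serum-free induction medium to 8-point half-log concentrations up to 100 uM in 0.5% DMSO. GADD45A mRNA was measured by TaqMan qRT-PCR, normalized to ACTB, GAPDH and POLR2A, with bidirectional fitting versus DMSO.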"}, "[11]": {"read-out": "Forkhead box O3 (FOXO3), FOXO3 (gene 2309)", "experiment": "LTEA_HepaRG_FOXO3: Life Technologies and Expression Analysis (LTEA) Assay for Forkhead box O3 (FOXO3) using HepaRG (AID 2283459)", "method_in_brief": "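Differentiated human HepaRG cells in serum-free induction medium were exposed in duplicate for 48 h to eight half-log concentrations up to 100 uM in 0.5% DMSO. FOXO3 mRNA was quantified by qRT-PCR, normalized to ACTB, GAPDH and POLR2A, with bidirectional fitting versus DMSO.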"}, "[12]": {"read-out": "ABC Transporter (ABCB1), ABCB1 (gene 5243)", "experiment": "LTEA_HepaRG_ABCB1: Life Technologies and Expression Analysis (LTEA) Assay for ABC Transporter (ABCB1) using HepaRG (AID 2283460)", "method_in_brief": "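Differentiated human HepaRG cells, plated 48 h then switched to serum-free induction medium, were exposed in duplicate to eight half-log concentrations up to 100 uM in 0.5% DMSO for 48 h. ABCB1 mRNA was measured by TaqMan qRT-PCR, normalized to ACTB/GAPDH/POLR2A.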"}, "[13]": {"read-out": "growth arrest and DNA damage 45 (GADD45B), GADD45B (gene 4616)", "experiment": "LTEA_HepaRG_GADD45B: Life Technologies and Expression Analysis (LTEA) Assay for growth arrest and DNA damage 45 (GADD45B) using HepaRG (AID 2283461)", "method_in_brief": "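qRT-PCR read-out (Fluidigm TaqMan, housekeeping-normalized) of mRNA change in human HepaRG cells after 48 h chemical exposure; 8-point curve, top 100 uM, half-log steps, 0.5% DMSO vehicle; gain or loss fitted relative to DMSO baseline.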"}, "[14]": {"read-out": "ABC Transporter (ABCC3), ABCC3 (gene 8714)", "experiment": "LTEA_HepaRG_ABCC3: Life Technologies and Expression Analysis (LTEA) Assay for ABC Transporter (ABCC3) using HepaRG (AID 2283462)", "method_in_brief": "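qRT-PCR read-out of ABCC3 transcript, normalized to three housekeeping genes (ACTB, GAPDH, POLR2A), after 48 h chemical exposure of human HepaRG cells. Eight half-log concentrations, highest 100 uM, in 0.5% DMSO; gain or loss fitted relative to DMSO baseline.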"}, "[15]": {"read-out": "ABC Transporter (ABCB11), ABCB11 (gene 8647)", "experiment": "LTEA_HepaRG_ABCB11: Life Technologies and Expression Analysis (LTEA) Assay for ABC Transporter (ABCB11) using HepaRG (AID 2283463)", "method_in_brief": "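Differentiated human HepaRG cells were exposed for 48 h in serum-free induction medium to eight half-log concentrations up to 100 uM in 0.5% DMSO. ABCB11 mRNA was quantified by qRT-PCR, normalized to ACTB, GAPDH and POLR2A, and fitted bidirectionally versus DMSO.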"}, "[16]": {"read-out": "ABC Transporter (ABCC2), ABCC2 (gene 1244)", "experiment": "LTEA_HepaRG_ABCC2: Life Technologies and Expression Analysis (LTEA) Assay for ABC Transporter (ABCC2) using HepaRG (AID 2283464)", "method_in_brief": "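qRT-PCR (TaqMan, Fluidigm array) read-out of ABCC2 mRNA, normalized to three housekeeping genes. Differentiated HepaRG cells were treated 48 h in serum-free induction medium with 8-point half-log series from 100 uM in 0.5% DMSO; curves fitted bidirectionally relative to DMSO.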"}, "[17]": {"read-out": "Broad substrate specificity ATP-binding cassette transporter ABCG2 (Homo sapiens) (UniProt Q9UNQ0)", "experiment": "LTEA_HepaRG_ABCG2: Life Technologies and Expression Analysis (LTEA) Assay for ABC Transporter (ABCG2) using HepaRG (AID 2283465)", "method_in_brief": "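Differentiated HepaRG cells in serum-free induction medium were exposed for 48 h, in duplicate, to eight half-log concentrations up to 100 uM in 0.5% DMSO. ABCG2 mRNA was measured by TaqMan qRT-PCR, normalized to ACTB, GAPDH and POLR2A, and fitted bidirectionally versus DMSO.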"}, "[18]": {"read-out": "ATP-citrate lyase (ACLY), ACLY (gene 47)", "experiment": "LTEA_HepaRG_ACLY: Life Technologies and Expression Analysis (LTEA) Assay for ATP-citrate lyase (ACLY) using HepaRG (AID 2283466)", "method_in_brief": "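Differentiated human HepaRG cells in serum-free induction medium exposed 48 h, in duplicate, to eight half-log concentrations from 100 uM top in 0.5% DMSO; ACLY mRNA measured by qRT-PCR, normalized to ACTB, GAPDH, POLR2A, fitted bidirectionally versus DMSO.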"}, "[19]": {"read-out": "Peroxisomal acyl-coenzyme A oxidase 1 (ACOX1) gene, ACOX1 (gene 51)", "experiment": "LTEA_HepaRG_ACOX1: Life Technologies and Expression Analysis (LTEA) Assay for Peroxisomal acyl-coenzyme A oxidase 1 (ACOX1) gene using HepaRG (AID 2283467)", "method_in_brief": "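Differentiated human HepaRG cells were exposed in duplicate for 48 h in serum-free induction medium to eight half-log concentrations up to 100 uM in 0.5% DMSO. ACOX1 mRNA was then quantified by TaqMan qRT-PCR, normalized to ACTB, GAPDH and POLR2A.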"}, "[20]": {"read-out": "Alkaline Phosphatase, Placental (ALPP) gene, ALPP (gene 250)", "experiment": "LTEA_HepaRG_ALPP: Life Technologies and Expression Analysis (LTEA) Assay for Alkaline Phosphatase, Placental (ALPP) gene using HepaRG (AID 2283468)", "method_in_brief": "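qRT-PCR readout of ALPP mRNA (Fluidigm TaqMan), normalized to ACTB/GAPDH/POLR2A, after 48 h chemical exposure of HepaRG cells; 8-point half-log series, top 100 uM, 0.5% DMSO vehicle. Bidirectional curve fit versus DMSO baseline.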"}},
  "note": "Activity calls are given as the source filed them. Rule for the calls: active = hit-call score of the fitted dose curve at least 0.9, where 1 is the maximum; inactive = score below 0.9.",
  "data": [
    {"smiles": "CCC(C)=NO", "values": [
      {"measurement": "outcome", "setting": "[1]", "value": "inactive"},
      {"measurement": "outcome", "setting": "[2]", "value": "inactive"},
      {"measurement": "outcome", "setting": "[3]", "value": "inactive"},
      {"measurement": "outcome", "setting": "[4]", "value": "inactive"},
      {"measurement": "outcome", "setting": "[5]", "value": "inactive"},
      {"measurement": "outcome", "setting": "[6]", "value": "inactive"},
      {"measurement": "AC50", "setting": "[7]", "value": "49.8 µM (active)"},
      {"measurement": "outcome", "setting": "[8]", "value": "inactive"},
      {"measurement": "outcome", "setting": "[9]", "value": "inactive"},
      {"measurement": "outcome", "setting": "[10]", "value": "inactive"},
      {"measurement": "outcome", "setting": "[11]", "value": "inactive"},
      {"measurement": "outcome", "setting": "[12]", "value": "inactive"},
      {"measurement": "outcome", "setting": "[13]", "value": "inactive"},
      {"measurement": "outcome", "setting": "[14]", "value": "inactive"},
      {"measurement": "outcome", "setting": "[15]", "value": "inactive"},
      {"measurement": "outcome", "setting": "[16]", "value": "inactive"},
      {"measurement": "outcome", "setting": "[17]", "value": "inactive"},
      {"measurement": "outcome", "setting": "[18]", "value": "inactive"},
      {"measurement": "outcome", "setting": "[19]", "value": "inactive"},
      {"measurement": "outcome", "setting": "[20]", "value": "inactive"}
    ]}
  ]
}
